Screen size: about 69,000 compounds; about 8,600 (12%) showed an effect of 50% or more. For the sample, strong results were picked, then their nearest neighbours and some compounds at random.
Test system: Plasmodium berghei
Assay: Screen against P. berghei liver stage (PbLuc), transformed with Luciferase, at 10uM
Assay type: functional, HepG2
Conditions: tested at 10 uM

| Structure (SMILES) | INHIBITION |
| --- | --- |
| CC(=O)NC1CCCN(Cc2csc(-c3ncccn3)n2)C1 (centres undefined) | 35.4% |
| N#Cc1cccnc1NCCNC(=O)N1CCSCC1 | 14.6% |
| CNC(=O)c1sccc1N(C)S(=O)(=O)c1ccc(Cl)cc1 | 84.7% |
| CCCN1CCCn2c(nc(CNC(=O)c3nccn3C)cc2=O)C1 | 66.8% |
| CN(C)C(=O)CN1CC[C@]2(CN(CC3CC3)C[C@H]2c2ccccc2)C1=O | 26.5% |
| Cc1nc(CN2CCC(c3nc4cc(Cl)ccc4o3)CC2)oc1C | -6.88% |
| COc1cc(C)ccc1S(=O)(=O)N1CC[C@](C)(O)[C@H](C)C1 | 25.5% |
| COCCN1CCC2(CCCN(c3ncc(F)cn3)C2)C1 (centres undefined) | 24.9% |
| O=S(=O)(CCN1CCCCC1Cn1cccn1)c1ccccc1 (centres undefined) | 25.8% |
| Cc1nc(NCCc2noc(C3CCCO3)n2)c2sccc2n1 (centres undefined) | 82.2% |
| Cc1csc(C(=O)N2CC(S(=O)(=O)C3CCCCC3)C2)c1 | 75.2% |
| O=C(O)CCCc1ccc2c(c1)CC(=O)N2 | 24.2% |
| COC(=O)CCC(=O)N1CCC2(CN(Cc3ccc(Cl)cc3)C2)C1 | -26.1% |
| CCc1c(O)nc(SCC(=O)Nc2ccccc2)n(C(C)CC)c1=O (centres undefined) | 56.1% |
| CC1CCN(c2nc3cn(-c4ccccc4)c(=O)c-3c[nH]2)CC1 | -21.5% |
| CN(C)C(=O)CO[C@H]1CN(Cc2ccc(F)cc2)[C@@H]2CCCO[C@H]12 | 25.1% |
| COc1ccccc1CN1CCCC(Cc2nccnc2N)C1 (centres undefined) | 21.1% |
| O=C(O)CCc1nc2nccc(C(F)(F)F)n2n1 | -25.6% |
| COCc1cc(N2CCN(C3CCCCC3)CC2)n2nccc2n1 | -9.29% |
| COC(=O)CN(C(=O)c1cc(C)c(F)cc1F)c1cccc(C)n1 | 61.7% |
| CC(C)c1nc2c(n1C)CCN(CCCOc1ccc(C#N)cc1)C2 | -2.53% |
| COc1ccc(-c2nnsc2C(=O)N2CCC(C(N)=O)CC2)cc1 | 90.4% |
| CN(CCn1cncc1-c1cnc(N2CCOCC2)nc1)C1CCCC1 | -11.05% |
| O=C(C1CCOCC1)N1CCc2ncc(CN3CCCC3)n2CC1 | 29.9% |
| N#Cc1ccc(C(=O)N(Cc2ccncc2)C2CC2)cc1 | -19.4% |

| Structure (SMILES) | INHIBITION |
| --- | --- |
| Cc1cc(C)n2cc(CN3CCC(N4CCN(C)C4=O)CC3)nc2n1 | 39.1% |
| CN1CCC(Nc2cc(Cl)ccc2OCC(F)(F)F)C1=O (centres undefined) | 4.34% |
| C=C1C(C)(C)[C@@H]2CC[C@]1(C(=O)N1CCC(Cn3cc(CO)nn3)CC1)C2 | 45.6% |
| COc1ccc(OC)c(C(=O)N2CCC(Nc3cccnc3)CC2)c1 | -5.08% |
| Cc1nc(C2CCCN(C(=O)c3cccc4c3OCO4)C2)sc1C (centres undefined) | 40% |
| CC(=O)NCc1nn(C)c2c1CN(Cc1ccsc1)C2 | 69.7% |
| CNC(=O)CNC(=O)Nc1cc(-c2ccccc2)ns1 | 73.3% |
| NCC(=O)N1CCCC1c1n[nH]cc1-c1ccccc1F (centres undefined) | 10.9% |
| O=C(Nc1cc(C(F)(F)F)c[nH]c1=O)N1CCOCC1 | -31.8% |
| CCNC(=O)c1ccoc1CN1c2ccccc2CC1C (centres undefined) | -3.19% |
| O=C(c1cscn1)N1CCC2(CCN(Cc3nccs3)CC2)CC1 | 35.7% |
| CNC(=O)c1cn2cc(-c3cccc(Cl)c3)n(CC=C(C)C)c(=O)c2n1 | 76.7% |
| c1ccc(CN2CCO[C@H]3[C@H](OCCN4CCCC4)CC[C@@H]32)nc1 | 26.8% |
| CC(CC(=O)NCCCn1cccn1)c1cccnc1 (centres undefined) | 15.7% |
| COc1cccc(CN2CCCC3(CCN(C(=O)[C@H]4CCCO4)C3)C2)c1 (some centres undefined) | 13.2% |
| CCC(C)(C)NC(=O)c1nnn(-c2cccc3c2CCN(C)C3)c1C | 36.3% |
| CN(CCc1cccs1)CCc1nccs1 | 5.11% |
| CCC(C)c1ccc(NC(=O)C2CCN(C(=O)COC)CC2)cc1 (centres undefined) | 16.6% |
| O=C(c1n[nH]cc1Cl)N1CCSCC1 | -10.6% |
| C[C@H]1CN(Cc2cccc(F)c2)C[C@@]12CCN(CC(=O)N(C)C)C2=O | 19.8% |
| CC(c1ccccc1)N(C)C(=O)CN1CCN(c2cnccn2)CC1 (centres undefined) | 47.2% |
| Cc1cc(C)c2c(NCC3(O)CCCCC3)ncnc2n1 | 36.6% |
| Cn1ccnc1C1CCCN(C(=O)c2cc(F)cc(F)c2)C1 (centres undefined) | 48.2% |
| CSc1ncccc1C(=O)N1C[C@@H]2CC[C@H]1CN(CC(=O)N(C)C)C2 | 22.8% |
| COc1ccc(CNC(C)c2ccc(Cl)cc2)c(OC)c1OC (centres undefined) | 56% |

| Structure (SMILES) | INHIBITION |
| --- | --- |
| FC(F)(F)COCCN1CCN(c2ccc3nncn3n2)CC1 | 38.8% |
| NCc1cnn(-c2ccccc2C(=O)NCCCn2ccnc2)c1 | 54.6% |
| O=C(Nc1ccccc1Cn1cccn1)N1CCC(N2CCCC2)C1 (centres undefined) | 5.42% |
| CCn1c(C)nnc1CN(C)C1CCN(Cc2cnc(C)cn2)C1 (centres undefined) | -7.48% |
| Fc1cnc(N2CCN3C[C@H](Oc4cccnc4)C[C@H]3C2)nc1 | 82.2% |
| O=C(NCC1CCS(=O)(=O)C1)N(Cc1ccncc1)C1CC1 (centres undefined) | -1.15% |
| CC1=N[C@@]2(CC[C@@H]3CN(C(=O)NCc4cccc(F)c4)C[C@@H]32)C(=O)N1 | 75.4% |
| c1ccc(NCc2cccc(OCCN3CCOCC3)c2)nc1 | -8.25% |
| COC(=O)C(C)(C)S(=O)(=O)c1ccc(Br)cc1 | -1.15% |
| Clc1ccc(C2(CNC3=NCCN3)CCCC2)cc1 | 68.2% |
| Cc1cc(CN2C[C@@H](C)[C@@]3(CCN(CC(=O)N(C)C)C3=O)C2)oc1C | 51.2% |
| Cc1csc(N2CCN(C(=O)C(C)n3cncn3)CC2)n1 (centres undefined) | 60.5% |
| c1ccc(N2CCOC3(CCCN(c4ncccn4)C3)C2)nc1 (centres undefined) | 76.5% |
| CC(NC(=O)NCc1c(F)cccc1Cl)(C(=O)O)c1ccco1 (centres undefined) | 14.1% |
| CN(Cc1ccco1)[C@@H]1CN(Cc2cccnc2)C[C@@H]2CCCO[C@@H]21 | 30.4% |
| CCc1cccc(N2CCC(NC(=O)CCNC(N)=O)CC2)c1 | 5.03% |
| CN(C)C(=O)CN1CCc2onc(-c3ccccc3F)c2C1 | -17.8% |
| CC(C)c1nc2n(n1)CC(NCc1nc(C3CC3)no1)CC2 (centres undefined) | 16.8% |
| CC(C)(C)c1ccc(OCC(=O)O)c(CN2C[C@H]3CC(O)C[C@H]3C2)c1 (some centres undefined) | 40.55% |
| O=S(=O)(c1cn[nH]c1)N1CCC(O)(CN2CCC(F)(F)CC2)C1 (centres undefined) | -5.452% |
| CN(C)[C@@H]1CN(C(=O)Cc2cccs2)[C@@H]2CCCO[C@H]12 | 24.6% |
| Fc1cnc(N2CCO[C@H]3[C@H](OCC4CCOCC4)CC[C@@H]32)nc1 | 38.5% |
| O=C1CN(Cc2cnc3c(-c4ccccc4)cnn3c2)CCCN1 | 75.1% |
| CCn1c(O)c(C(C)=O)c2cc(C)ccc21 | 33.4% |
| Cc1cc(Br)ccc1CNC(=O)C1(O)CCSCC1 | 19.1% |

| Structure (SMILES) | INHIBITION |
| --- | --- |
| CCC[C@H]1CN(CCS(C)(=O)=O)C[C@@H]1NC(=O)c1cccnn1 | -25.2% |
| Cc1ccc(CNC2CCc3nc(C(C)C)nn3C2)o1 (centres undefined) | -17.7% |
| CCCOC1CCCN(c2nc(CC)nc3c2cnn3C)C1 (centres undefined) | 7.77% |
| COCCNC(=O)c1cc(S(=O)(=O)N2CCCC2)cs1 | 10.3% |
| O=C(NCCN1CCC(c2cccs2)CC1)c1ccccc1C(F)(F)F | 40.9% |
| Cc1ccccc1-c1cncc(C2CCN(CC(=O)N(C)C)CC2)n1 | -0.371% |
| CCCC(=O)N(C)Cc1nc(N2CCCC2)ncc1-c1ccncc1 | 14.855% |
| Cc1ccccc1CN(Cc1ccc(S(C)(=O)=O)cc1)CC(C)C | 78.9% |
| Cc1ccc(CNC(C)c2ccc(N3CCN(C)CC3)c(F)c2)o1 (centres undefined) | -11% |
| O=C(NCCSc1ccccc1)[C@H]1CNC[C@H](C(=O)N2CCOCC2)C1 | 11.2% |
| O=C(Cc1cccs1)N1CCC(O)(CN2CCc3ccccc3C2)C1 (centres undefined) | 38.2% |
| CCC(C(=O)NCC1=CCN(C)CC1)c1ccccc1 (centres undefined) | 8.7% |
| CSc1ccc(-c2nc(CN3CCC(CN)C3)c(C)o2)cc1 (centres undefined) | -70.3% |
| CC(=O)N1CCN(Cc2ccccn2)CC2(CC(=O)N(C)C2)C1 (centres undefined) | 14.1% |
| Cc1nc(C)c(C)c(N2CCC(O)(c3ccc(F)cc3)CC2)n1 | 25.5% |
| CC(C)CC(=O)Nc1ccc2c(c1)ncn2CC(=O)NCCN(C)C | 32.4% |
| Cc1cc(NC(=O)NC(C)(C)c2nc(C)c(C)s2)no1 | 29.1% |
| O=C(CCc1ccccc1)NCC1CCN(Cc2ccccc2)CC1 | 54.2% |
| Cc1nc(C2CN(C)CCO2)cc(N2CCC(CO)CC2)n1 (centres undefined) | 32.8% |
| Cc1ccc(CNS(=O)(=O)C=c2[nH]c(=O)n3cccc3c2=O)cc1 | 0% |
| CC(C)SCCn1ccc2[nH]c(=O)c(C#N)cc2c1=O | 23.5% |
| O=C(c1cnc(O)cc1O)N1CCCC(CCc2ccccc2F)C1 (centres undefined) | 15.8% |
| O=S(=O)(Cc1ccccc1Cl)CC(O)CO (centres undefined) | 27% |
| O=C(c1cc(C2CC2)n[nH]1)N1C[C@H]2CC[C@](O)(c3ccccc3F)[C@H]2C1 | -16.56% |

Source: ChEMBL document CHEMBL4513216, “Probing the Open Global Health Chemical Diversity Library for Multistage-Active Starting Points for Next-Generation Antimalarials” (ACS Infect Dis, 2020)
